High-throughput results deposited in PubChem by National Center for Advancing Translational Sciences (NCATS).
Rows were chosen to be rich in hits. Some 1.7% of all compounds tested hit in one or more screens of this group.
GLP1R inv ag: qHTS of GLP-1 Receptor Inverse Agonists (Inhibition Mode). HEK293 GLP-1R CRE-luciferase, luminescence, 24 h; GLP-1R form is constitutively active. Potency, µM (titrated, usually from 38.3 µM), for the others: at the highest dose activity change, negative = inhibition, most hits filed as inhibitors. hit rate 1.6% among 410,000. AID 624417, 2012. Glucagon-like peptide 1 receptor (Homo sapiens), P43220; note: % is set by controls: 0 for no effect and ±100 for the full control effect; nearly all actives have a fitted effect of over 55% in size
Target sequence (P43220 whole entry, looked up): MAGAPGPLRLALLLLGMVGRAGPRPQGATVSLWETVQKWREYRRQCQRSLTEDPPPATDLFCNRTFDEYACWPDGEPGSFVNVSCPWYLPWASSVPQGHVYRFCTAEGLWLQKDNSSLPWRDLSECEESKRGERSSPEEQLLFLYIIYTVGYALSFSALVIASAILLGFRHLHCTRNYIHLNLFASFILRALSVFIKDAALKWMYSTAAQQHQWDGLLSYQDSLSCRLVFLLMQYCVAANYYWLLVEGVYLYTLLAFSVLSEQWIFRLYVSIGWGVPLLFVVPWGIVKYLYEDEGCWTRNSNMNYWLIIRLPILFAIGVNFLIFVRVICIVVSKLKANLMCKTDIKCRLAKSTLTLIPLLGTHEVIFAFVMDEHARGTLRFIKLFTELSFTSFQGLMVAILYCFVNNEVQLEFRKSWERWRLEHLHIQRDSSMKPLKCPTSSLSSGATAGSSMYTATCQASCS
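Using stably transfected HEK293 (constitutively active GLP-1R, cAMP-luciferase reporter), compounds were incubated 24 hr and luciferase measured by luminescence.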
GLP1R cytotox: qHTS of GLP-1 Receptor Inverse Agonists: Cytotox Screen; HEK293 cAMP-luciferase reporter cells, luminescence, 24 h; Potency, µM (doses to about 38.3 µM), for inactives: at the highest dose activity change, negative = inhibition, most hits filed as inhibitors; hit rate 0.13% among 410,000; AID 624418, 2012;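 note: loss of luciferase light is scored as toxicity; % is set by controls: 0 for no effect and ±100 for the full control effect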
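Quantitative HTS format, 1536 wells, 200 cells/uL seeded. Compounds: 23 nL, 24 h, 37 °C. Detection: luciferase reagent, luminescence at 12 min RT; decreased signal taken as cytotoxic.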
GLP1R ag: qHTS of GLP-1 Receptor Agonists | Glucagon-like peptide 1 receptor (Homo sapiens), P43220 | HEK293 GLP-1R CRE-luciferase, luminescence, 4-6 h; cells express a hypersensitive GLP-1R form | Potency, µM (doses to about 45.6 µM), for the others: at the top dose activation, hits mostly activators | hit rate 0.007% among 380,000; note: % of control where 0% means no effect
Starred values were filed as active, the others as inactive; ? = inconclusive; . = no result given; [ ] = dose if it differs, or a comment. Calls come from the whole dose curve; as a rule, active = well fitted curve in the direction sought with a large enough effect; inconclusive = small, poorly fitted or top-dose-only effect, or another doubt; inactive = no such curve, though single readings can be large; an effect the other way counts as inactive or inconclusive. Potency is the fitted concentration of half-maximal effect.

SMILES	GLP1R inv ag	GLP1R cytotox	GLP1R ag
COc1ccc(SC[C@H](C)CN2CC[C@H](NC(=O)OCc3ccccc3)CCC2=O)cc1	10µM*	16%	12%
Cc1cc(S(=O)(=O)N2CCCC2)c(C)s1	0%	4%	-6%
O=C(/C=C/c1cn(-c2ccccc2)nc1-c1cccnc1)N1CCCCC1	14%	-15%	21%
Cc1ccc(NC(=O)COc2ccc3c(c2)CCC3)nc1	8%	5%	18%
Cc1ccc(Cc2c(-c3ccc(C)cc3)nc3ccc(Cl)cn23)cc1	10µM*	-4%	-3%
CCCCN(CC)CCNC(=O)C1CCN(c2nnc(C)c3c(C)n(-c4ccc(C)cc4)nc23)CC1	10µM*	?	.
COc1cc(NC(=O)C2CSC3(C)CCC(=O)N23)c(OC)cc1Cl (stereo not drawn)	5%	-5%	-2%
CC(C)(C)N1C(=O)[C@H]2[C@@H](c3ccc(Br)cc3)N3C(=O)N(c4ccc(Br)cc4)C(=O)[C@@]3(Cc3ccccc3)[C@H]2C1=O	11µM*	-5%	-6%
O=C(CCCCn1c(=O)[nH]c2ccccc2c1=O)N1CCN(c2cccc(C(F)(F)F)c2)CC1	10µM*	?	-11%
CC(C)c1ccc(S(=O)(=O)N2CCC(C(=O)NCC3(N(C)C)CCCCC3)CC2)cc1	?	-13%	-1%
CSCCC(NC(=O)/C(=C/c1ccc(F)cc1)NC(C)=O)C(=O)O (stereo not drawn)	5%[7.66 µM]	6%[7.66 µM]	0%
Cc1ccccc1NS(=O)(=O)c1ccc2[nH]cc(C(=O)NC3CCCCC3)c(=O)c2c1	10µM*	-23%	.
O=C(NCCOc1ccccc1)C1CCC(=O)N(C2CCCCCC2)C1 (stereo not drawn)	-14%	-1%	9%
Cc1cccc(-n2cnc3cc(C(=O)NCC4CCCO4)ccc32)c1 (stereo not drawn)	-16%	-22%	0%
Cc1ccc(CNn2cn[nH]c2=S)cc1	0%	3%	11%
COc1cc(OC)c(NC(=O)c2cc(CN3CCOCC3)on2)cc1Cl	6%	2%	.
COc1ccc(Cl)cc1NC(=O)c1ccc2nc(Cc3ccccc3)oc2c1	?	1%	.
Cc1cccc(N2CCN(C(=O)c3cc4ccc5cccnc5c4[nH]3)CC2C)c1 (stereo not drawn)	?	-10%	.
COC(=O)CNC(c1ccccc1)c1cc(Cl)ccc1NC(=O)c1cccc(Cl)c1 (stereo not drawn)	10µM*	-9%	-18%
Cc1sc2ncn(CC(=O)Nc3cccc(C(F)(F)F)c3)c(=O)c2c1S(=O)(=O)N1CCC(C)CC1	5%	1%	.
C(=C\c1ccccc1)/CSc1nnc(-c2ccncc2)n1Cc1ccco1	-11%	-1%	25%
COCCCNc1ccn2nc(-c3cccc(OCc4ccccc4)c3)cc2n1	?	-4%	-19%
COc1ccc(NCC(=O)n2c(C)c(C)c3ccccc32)cc1	-6%[7.66 µM]	-7%[7.66 µM]	-1%
COc1cccc2nc3c(C(=O)NCCN(C)C)cccc3cc12	13µM*	-1%	-28%
CC(C)(C)NCC(O)COc1c(F)cc(Br)cc1F (stereo not drawn)	-1%	-3%	7%
SMILES	GLP1R inv ag	GLP1R cytotox	GLP1R ag
Cc1cc(C)c(NC(=O)CSc2ncc(S(=O)(=O)c3ccc(C(C)(C)C)cc3)c(=O)[nH]2)c(C)c1	15%	-1%	-20%
Cc1nc2scc(C)n2c(=O)c1S(=O)(=O)NCc1ccc(F)cc1	2%	5%	-9%
Clc1ccc(/C=N\Nc2ccccc2)cc1	4µM*	-16%	-5%
COc1ccc2c(=O)c(-c3ccccc3C)c(C)oc2c1	?	-1%	-1%
CC(C)(C)c1ccc(C(O)c2ncc(-c3ccccc3F)[nH]2)cc1 (stereo not drawn)	?	1%	8%
C=CCOC(=O)C1=C[C@@H](c2ccc(C(F)(F)F)cc2)[C@H](CCCO)[C@@H](OCC)O1	6.3µM*	-67%	13%
Cc1ccccc1NS(=O)(=O)c1cc(C(=O)NCCC2=CCCCC2)ccc1C	11µM*	?	4%
O=C(CSc1nnc(Nc2ccccc2F)s1)Nc1cccc(S(=O)(=O)N2CCCCC2)c1	10µM*	-5%	7%
c1ccc(Nc2nc(Nc3ccccc3)nc(N3CCNCC3)n2)cc1	?	?	9%
C=C(C)c1cccc(C(C)(C)NC(=O)Nc2nncs2)c1	?	1%	8%
O=C(CNc1cccc(C(F)(F)F)c1)Nc1cccc(S(=O)(=O)N2CCCC2)c1	2.5µM*	8%	11%
CCOC(=O)C(CCCOc1ccc(C)cc1)C(=O)OCC	-24%	-1%	-7%
